Screening results deposited in PubChem BioAssay by National Center for Advancing Translational Sciences (NCATS).
S2 tox = cell viability loss in ATXN counter-screen; S2 cells (HEK-293 line with an ATXN2-luciferase reporter) viability, CellTiter-Fluor protease fluorescence, 24 h; Potency, µM (doses to about 56.7 µM), actives largely listed as cytotoxic; 400,000 tested, 0.49% active; AID 651635; note: potency is the fitted concentration of half-maximal effect; nearly all actives have a fitted effect of over 40% in size
HepG2 viability = counter-screen for TGF-b inhibitors: cytotoxicity in HepG2 cells | HepG2 CAGA-GFP viability, ATP luminescence, 18 h | Potency, µM (highest dose often 46.1 µM), for inactives: at the top dose activity change, negative = cytotoxicity, usual class: cytotoxic | 410,000 tested, 0.76% active | AID 588856; note: potency is the fitted concentration of half-maximal effect
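HepG2 CAGA-GFP cells (1000/well, DMEM with 1% FBS) received compound, then TGF-beta at 500 pg/mL final, and were incubated 18 hours at 37 degrees C. Viability was read by CellTiter-Glo luminescence. Media-only wells were set as complete cell-killing and DMSO as no toxicity.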
ATXN2 expr inh = inhibitors of ATXN2 expression | Potency, µM (doses to about 57 µM), without a hit: at the highest dose activity change, negative = inhibition, actives largely listed as inhibitors | HEK-293 ATXN2-luciferase reporter, luminescence, 24 h | 360,000 tested, 0.72% active; note: potency is the fitted concentration of half-maximal effect; % is set by controls: 0 for no effect and ±100 for the full control effect; nearly all actives have a fitted effect of over 55% in size
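ATXN2-luciferase reporter cells (luciferase flanked by upstream and downstream ATXN2 gene portions) were treated 24 h at 37 °C with compounds at up to 57 uM. SteadyGlo luminescence gave expression; GF-AFC fluorescence gave viability.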
IL1B secr inh = inflammasome signaling inhibition, IL-1 beta readout. THP-1 LPS/ATP IL-1B secretion, AlphaLISA, 16 h; active compounds read low. activity change, % at 57.5 µM. 360,000 tested, 4.7% active; in the data active = activity change below about -50%; inconclusive = mostly about -30% to -49%; note: % is set by controls: 0 for no effect and ±100 for the full control effect
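THP-1 cells pretreated 1 hr with compounds (up to 57.5 uM final), then stimulated with LPS (250 ng/mL final) plus ATP (1.25 mM final); secreted IL-1B measured by AlphaLISA after 16 hr, decreased signal indicating inhibition.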
TGFb SMAD3 inh = TGF-b pathway inhibition; HepG2 CAGA-GFP TGF-b/SMAD3 reporter, GFP fluorescence, 18 h; TGF-beta stimulated, 500 pg/mL final; Potency, µM (top dose mostly 46.1 µM), without a hit: at the top dose activity, negative = inhibition, actives largely listed as inhibitors; 410,000 tested, 1.2% active; note: potency is the fitted concentration of half-maximal effect; % is set by controls: 0 for no effect and ±100 for the full control effect; nearly all actives have a fitted effect of over 65% in size
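GFP signal (ex488/em500-530) from TGF-beta-stimulated HEPG2 CAGA-GFP cells, 500 pg/mL final, 18 h at 37 degrees C in DMEM plus 1% FBS, normalized to unstimulated and DMSO-stimulated controls.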
Numbers without * were called inactive; i = inactive; u = inconclusive; x = no result given. In the library only some 5.7% were active in any assay of this set; here they are far more common. Unless noted, calls come from the whole dose curve; as a rule, active = well fitted curve in the direction sought with a large enough effect; inconclusive = small, poorly fitted or top-dose-only effect, or another doubt; inactive = no such curve, though single readings can be large; an effect the other way counts as inactive or inconclusive.

SMILES	S2 tox	HepG2 viability	ATXN2 expr inh	IL1B secr inh	TGFb SMAD3 inh
CCn1c2ccccc2c2cc(NC(=O)CNCC3CCCO3)ccc21 (stereo unspecified)	i	-2%	-29%	-52*	21%
N/C(=N\OC(=O)c1ccc(Cl)c([N+](=O)[O-])c1)c1ccccn1	i	-8%	-1%	-107*	6%
COc1ccc(C2CC(=O)c3ccccc3O2)cc1 (stereo unspecified)	i	-6%	118%	-60*	2%
CC/C(=C\c1ccc(C(=O)OC)cc1)c1cc(OC)cc2oc3ccccc3c12	x	-32%	x	x	-29%
CCc1ccc(C2=NNC(=Nc3cccc(S(=O)(=O)N(C)C)c3)SC2)cc1	u	-41%	u	-70*	13µM*
COc1cccc(/C=N/n2c(N)nc3ccccc32)c1OC	i	-31%	41%	-68*	u
O=C1N=C2SCCN2/C1=C\c1ccc(Cl)cc1	i	-28%	-17%	-68*	0%
CN(C)CCCNc1ncnc2oc(-c3ccccc3)c(-c3ccccc3)c12	i	0%	2%	-83*	-20%
CCCCn1cc(S(=O)(=O)c2ccc(CC)cc2)c(=O)c2cc(F)c(N3CCOCC3)cc21	x	14%	x	x	-8%
O=C(CS(=O)(=O)c1cccc2nsnc12)NCc1ccc(Cl)cc1	x	2%	x	x	-2%
Cc1cccc(Nc2nc(-c3ccc(O)cc3O)cs2)n1	i	-27%	10%	-90*	u
CC(=O)Nc1ccccc1-c1nc(CNC(=O)c2ccc(-n3cccn3)cc2)c(C)o1	i	x	x	x	x
Fc1ccc(-c2cc(C(F)(F)C(F)F)[nH]n2)cc1	x	-71%	2%	x	u
COc1cccc(N2C(=O)CC(NNC(=O)c3cccs3)C2=O)c1 (stereo unspecified)	i	29%	-17%	11	27%
Cc1c(C(=O)NCc2ccccc2Cl)sc2ncnc(NCC3CCCO3)c12 (stereo unspecified)	i	x	x	x	x
CCOc1cc(-c2c(C#N)c(N)nc3c2CCCC3C)ccc1O (stereo unspecified)	i	-4%	-8%	6	u
CCOc1ccccc1NC(=O)NC(CC)c1c(-n2cccc2)sc2c1CCN(C)C2 (stereo unspecified)	x	-33%	x	x	-19%
COc1cccc(NC(=O)Cn2c(=O)n(-c3ccc(Cl)cc3)c(=O)c3sc4ccccc4c32)c1	x	-24%	x	x	0%
Cc1ccc(N(C(=O)CCCC(=O)Nc2ccccn2)C(C(=O)NC2CCCC2)c2ccc(O)cc2)cc1C (stereo unspecified)	i	0%	0%	-75*	u
COC(=O)c1sc(NC(=O)c2ccc(C)o2)nc1C	i	-46%	33%	4	-30%
O=C1c2[nH]nc(-c3ccccc3O)c2C(c2ccc(Cl)cc2)N1Cc1ccco1 (stereo unspecified)	x	16µM*	x	x	u
CC(C(=O)Nc1ccc(O)cc1)c1cccc(C(=O)c2ccccc2)c1 (stereo unspecified)	i	-2%	-35%	-51*	-16%
CC(C1CC2CCC1C2)n1c(COc2ccccc2F)nnc1SCC(N)=O (stereo unspecified)	i	-2%	4%	-4	0%
O=C(/C=C/c1ccccc1)c1ccc2ccccc2c1	i	20µM*	62%	u	u
C[C@]12C=CC(=O)N[C@@H]1CC[C@H]1[C@H]3CC[C@@H](C(=O)Nc4cc(C(F)(F)F)ccc4C(F)(F)F)[C@@]3(C)CC[C@@H]12	x	x	-27%	x	x
